Screening results deposited in PubChem by National Center for Advancing Translational Sciences (NCATS).
The list is not random: actives were taken first. Their share in the collection is about 12%.
HP1b chromo inh: HP1-beta chromodomain-methylated histone interaction inhibition | Potency, µM (series often up to 114 µM), inactives show at the highest dose activity change, negative = inhibition, most hits filed as inhibitors | P83916 | 390,000 compounds, 0.56% hits | AlphaScreen HP1-beta / biotin-H3K9me3 peptide binding; also: potency is read from the fitted curve at half-maximal effect; nearly all actives have a fitted effect of over 70% in size
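AlphaScreen: HP1-beta (50 nM) preformed 30 min with biotin-H3(1-18)K9me3 peptide (50 nM) in PBS pH 7.4, 0.01% Tween-20. Compound added for 30 min at RT, then streptavidin donor/nickel chelate acceptor beads (10 ug/mL) for 30 min.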
JMJD2A Tudor inh: JMJD2A Tudor domain (human) inhibition. O75164. Potency, µM (doses to about 114 µM), for inactives: top-dose activity change, negative = inhibition, most hits filed as inhibitors. 390,000 compounds, 4.4% hits. AID 504339. AlphaScreen JMJD2A-Tudor / H3K4me3 peptide binding; also: potency is read from the fitted curve at half-maximal effect; % is scaled to controls: 0 for no effect and ±100 for the full control effect; nearly all actives have a fitted effect of over 50% in size
BAZ2B block: BAZ2B (human) inhibition; Q9UIF8; AlphaScreen BAZ2B-H3K14Ac peptide displacement; Potency, µM (highest dose often 114 µM), for the others: top-dose activity change, negative = inhibition, most hits filed as inhibitors; 360,000 compounds, 4.4% hits; AID 504333; also: potency is read from the fitted curve at half-maximal effect; % is scaled to controls: 0 for no effect and ±100 for the full control effect; nearly all actives have a fitted effect of over 60% in size
Target sequence (Q9UIF8 whole entry, looked up): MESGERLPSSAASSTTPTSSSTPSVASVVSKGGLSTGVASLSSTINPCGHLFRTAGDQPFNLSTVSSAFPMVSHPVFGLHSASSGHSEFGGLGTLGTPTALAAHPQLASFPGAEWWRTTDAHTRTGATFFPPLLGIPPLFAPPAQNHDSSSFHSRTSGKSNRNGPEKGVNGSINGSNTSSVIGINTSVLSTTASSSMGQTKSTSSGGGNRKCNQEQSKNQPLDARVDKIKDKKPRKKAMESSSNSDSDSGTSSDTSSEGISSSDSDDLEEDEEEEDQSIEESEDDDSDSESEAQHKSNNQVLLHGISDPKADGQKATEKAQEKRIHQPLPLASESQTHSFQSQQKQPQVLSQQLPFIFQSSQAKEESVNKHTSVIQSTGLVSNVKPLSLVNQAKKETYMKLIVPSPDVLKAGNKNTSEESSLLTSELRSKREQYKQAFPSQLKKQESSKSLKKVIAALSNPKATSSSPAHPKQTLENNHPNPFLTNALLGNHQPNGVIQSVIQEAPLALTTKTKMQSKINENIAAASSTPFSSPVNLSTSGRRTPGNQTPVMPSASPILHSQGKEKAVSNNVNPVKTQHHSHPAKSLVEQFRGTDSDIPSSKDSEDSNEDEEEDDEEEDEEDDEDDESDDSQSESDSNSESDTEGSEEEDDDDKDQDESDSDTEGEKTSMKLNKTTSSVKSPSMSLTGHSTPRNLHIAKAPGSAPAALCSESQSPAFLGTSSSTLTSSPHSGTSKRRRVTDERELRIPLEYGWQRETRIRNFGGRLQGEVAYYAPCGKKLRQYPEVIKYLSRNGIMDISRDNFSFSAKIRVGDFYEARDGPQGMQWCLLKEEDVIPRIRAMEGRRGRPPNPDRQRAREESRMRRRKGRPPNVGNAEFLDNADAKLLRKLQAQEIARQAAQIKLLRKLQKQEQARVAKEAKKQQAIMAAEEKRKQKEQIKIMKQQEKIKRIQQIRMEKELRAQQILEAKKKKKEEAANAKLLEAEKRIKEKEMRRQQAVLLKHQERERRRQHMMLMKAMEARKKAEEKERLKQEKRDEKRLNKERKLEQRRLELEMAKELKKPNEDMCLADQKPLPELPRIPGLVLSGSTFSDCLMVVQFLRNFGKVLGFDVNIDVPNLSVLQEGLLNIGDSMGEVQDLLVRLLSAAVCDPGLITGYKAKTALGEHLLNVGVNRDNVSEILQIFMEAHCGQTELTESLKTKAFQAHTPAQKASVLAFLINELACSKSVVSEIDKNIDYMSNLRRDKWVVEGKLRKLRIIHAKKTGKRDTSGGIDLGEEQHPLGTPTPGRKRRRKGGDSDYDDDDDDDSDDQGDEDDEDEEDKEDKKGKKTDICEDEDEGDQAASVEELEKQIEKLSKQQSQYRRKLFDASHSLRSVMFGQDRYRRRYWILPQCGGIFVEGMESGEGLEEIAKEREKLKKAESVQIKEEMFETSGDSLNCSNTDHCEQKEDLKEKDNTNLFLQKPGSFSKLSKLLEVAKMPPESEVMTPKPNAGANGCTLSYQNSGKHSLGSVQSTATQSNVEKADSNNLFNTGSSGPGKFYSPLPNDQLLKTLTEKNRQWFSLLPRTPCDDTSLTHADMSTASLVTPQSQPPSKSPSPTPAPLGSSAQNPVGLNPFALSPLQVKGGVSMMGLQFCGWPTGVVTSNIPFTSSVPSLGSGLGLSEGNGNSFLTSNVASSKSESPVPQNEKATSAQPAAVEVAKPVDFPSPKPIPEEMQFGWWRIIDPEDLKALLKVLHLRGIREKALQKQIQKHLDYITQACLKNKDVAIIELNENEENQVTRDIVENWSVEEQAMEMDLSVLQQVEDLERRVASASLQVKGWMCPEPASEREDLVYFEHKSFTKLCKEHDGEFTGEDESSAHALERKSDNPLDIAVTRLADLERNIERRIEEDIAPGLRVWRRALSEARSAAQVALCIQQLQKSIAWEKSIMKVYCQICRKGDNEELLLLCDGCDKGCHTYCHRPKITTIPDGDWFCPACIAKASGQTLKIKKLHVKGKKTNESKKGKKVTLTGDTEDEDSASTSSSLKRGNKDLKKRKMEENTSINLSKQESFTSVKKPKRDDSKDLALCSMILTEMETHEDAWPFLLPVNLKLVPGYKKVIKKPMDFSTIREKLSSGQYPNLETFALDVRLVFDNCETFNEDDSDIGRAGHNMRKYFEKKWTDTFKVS
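BAZ2B 50 nM plus b-H3(5-23)K14Ac 50 nM, PBS pH 7.4/0.01% Tween-20, 30 min RT; compound added (max 110 uM), 30 min RT; streptavidin donor/Ni-chelate acceptor beads 10 ug/mL final, 20 min dark; AlphaScreen read.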
G9a inh: inhibitors of human histone lysine methyltransferase G9a. Q96KQ7. G9a H3K9 monomethylation, AlphaScreen, 2 h. Potency, µM (doses to about 102 µM), for the others: at the top dose activity, negative = inhibition, most hits filed as inhibitors. 350,000 compounds, 8.8% hits; also: potency is read from the fitted curve at half-maximal effect; % is scaled to controls: 0 for no effect and ±100 for the full control effect; nearly all actives have a fitted effect of over 75% in size
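Quantitative HTS format: methyltransferase activity on a biotin-tagged H3K9 peptide is measured by AlphaScreen, using a rabbit anti-monomethyl-H3K9 antibody with streptavidin donor and anti-IgG acceptor beads. Final levels are 20 nM enzyme, 500 nM peptide, 20 uM SAM; 2 h RT.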
PLK1 PBD block: inhibitors of human PLK1 polo-box domain binding; Potency, µM, for inactives: max response, negative = inhibition, most hits filed as inhibitors; P53350; Plk1 PBD binding of FITC phosphopeptide, fluorescence polarization; 360,000 compounds, 2.8% hits; also: potency is read from the fitted curve at half-maximal effect; series mostly up to about 57 µM; % is scaled to controls: 0 for no effect and ±100 for the full control effect; nearly all actives have a fitted effect of over 65% in size
PI5P4K alpha inh: blocks human PI5P4K alpha kinase activity. 330,000 compounds, 1.2% hits. P48426. max response, %. PI5P4Kalpha enzyme, ADP-Glo luminescence, 60 min; hits give low values; active = max response of -50% or lower; inconclusive = between -30% and -50%; inactive = -30% or higher; also: value at the top dose of about 77 µM; % is scaled to controls: 0 for no effect and ±100 for the full control effect
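ADP-Glo luminescence end-point read after a 60 min room-temperature kinase reaction of PI5P4Kalpha plus substrate, initiated with ATP at 5 microM final. Buffer: 0.038 M HEPES pH 7.4, EGTA, 0.1% CHAPS, 5% DMSO.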
* = called active by the depositor; [ ] = remark or other dose. Unless noted, calls follow the shape of the dose curve; as a rule, active = well fitted curve in the direction sought with a large enough effect; inconclusive = small, poorly fitted or top-dose-only effect, or another doubt; inactive = no such curve, though single readings can be large; an effect the other way counts as inactive or inconclusive.

`Cc1ccc(C)c(CN2C(=O)CSc3ccc(C(=O)NCc4ccc(F)cc4)cc32)c1` gave HP1b chromo inh 25%, JMJD2A Tudor inh 4%, BAZ2B block 1% and G9a inh 9%[59 µM].
For Cc1[nH]c2ccccc2c1/C=N/Nc1ccc(F)cc1F the results were BAZ2B block 45µM* and G9a inh 32µM*.
For COc1cccc(NC(=O)Cn2c(=O)n(CCC(=O)NCc3ccccc3OC)c(=O)c3ccccc32)c1 the results were HP1b chromo inh 7%, JMJD2A Tudor inh -11%, BAZ2B block -33% and G9a inh -8%[59 µM].
CCOc1ccc(CC(=O)NCc2ccc3c(c2)CCN3C(=O)c2ccccc2)cc1OCC was read as HP1b chromo inh 9%, JMJD2A Tudor inh -25%, BAZ2B block -13% and G9a inh -3%[59 µM].
For O=[N+]([O-])c1ccc(Cl)c(/C=N/n2c(-c3cccnc3)n[nH]c2=S)c1 the results were BAZ2B block -19% and G9a inh 5.6µM*.
`COc1ccc(N=Nc2ccc(O)c3ncccc23)cc1` gave HP1b chromo inh -19%, JMJD2A Tudor inh 22µM*, BAZ2B block 6.3µM*, G9a inh -7%[59 µM], PLK1 PBD block -4% and PI5P4K alpha inh -3.
Screening N=C1/C(=C/c2ccco2)C(=O)N=C2SC(CC(=O)N3CCCC3)=NN12 returned HP1b chromo inh -4%, JMJD2A Tudor inh 79µM*, BAZ2B block inconclusive, G9a inh 40µM*, PLK1 PBD block inconclusive and PI5P4K alpha inh -28.
For CCc1cccc(-n2c(=O)c3cccnc3n2CC(=O)NCc2ccccc2Cl)c1 the results were HP1b chromo inh 17%, JMJD2A Tudor inh -3%, BAZ2B block 0% and G9a inh -5%[59 µM].
C=CCOC(=O)c1ccc(N2CCN(c3ccccc3)CC2)nc1 was read as HP1b chromo inh 64%, JMJD2A Tudor inh -2%, BAZ2B block 10%, G9a inh -6%, PLK1 PBD block -2% and PI5P4K alpha inh 24.
Screening C=CCN1C(=O)c2oc3ccccc3c(=O)c2C1c1ccc(O)c(OC)c1 (stereo not drawn) returned HP1b chromo inh 29%, JMJD2A Tudor inh -29%, BAZ2B block -18%, G9a inh -96%, PLK1 PBD block -14% and PI5P4K alpha inh 1.
For O=C(CSc1nc(-c2ccccc2)ns1)NCC1CCCO1 (stereo not drawn) the results were HP1b chromo inh -6%, JMJD2A Tudor inh -4%, BAZ2B block -16%, G9a inh 22µM*, PLK1 PBD block 15µM* and PI5P4K alpha inh -3.
O=C(NCCCn1ccnc1)C(=O)NCC1OCCN1S(=O)(=O)c1ccc2c(c1)OCCO2 (stereo not drawn) was read as HP1b chromo inh 1%, JMJD2A Tudor inh inconclusive, BAZ2B block 40µM*, PLK1 PBD block 0% and PI5P4K alpha inh 1.
For OCCN1CCN(C(c2ccc(Cl)cc2Cl)c2sc3nc(-c4ccco4)nn3c2O)CC1 (stereo not drawn) the results were HP1b chromo inh 27%, JMJD2A Tudor inh -15%, BAZ2B block -18% and G9a inh inconclusive.
Screening CC(C)CCn1c(SCc2cccc(F)c2)nc2ccsc2c1=O returned HP1b chromo inh 97%, JMJD2A Tudor inh 63%, BAZ2B block 115% and G9a inh 49%[59 µM].
Screening O=C(CCN1CCN(C(c2ccccc2)c2ccccc2)CC1)N/N=C/c1ccc(O)cc1O returned HP1b chromo inh -32%, JMJD2A Tudor inh 63µM*, BAZ2B block inconclusive, G9a inh inconclusive, PLK1 PBD block 2% and PI5P4K alpha inh 7.
`Cc1cccc(CSC2=NCCN2S(=O)(=O)c2ccc(F)cc2)c1` gave HP1b chromo inh 83%, JMJD2A Tudor inh 66%, BAZ2B block 33%, G9a inh 200%, PLK1 PBD block -3% and PI5P4K alpha inh 1.
`CC(C)(C)N(NS(=O)(=O)c1ccc(F)cc1)c1ccccc1` gave HP1b chromo inh 27%, JMJD2A Tudor inh inconclusive, BAZ2B block 7%, G9a inh 8.9µM*, PLK1 PBD block inconclusive and PI5P4K alpha inh 11.
COCCCN1C(=O)C(=O)/C(=C(/O)c2ccccc2)C1c1ccc(N(C)C)cc1 (stereo not drawn) was read as HP1b chromo inh 7%, JMJD2A Tudor inh inconclusive, BAZ2B block inconclusive, G9a inh 45µM* and PLK1 PBD block -1%.
Cc1ccc(C2C=C(c3ccccc3)Nc3nc(NS(=O)(=O)c4ccccc4)nn32)cc1 (stereo not drawn) was read as HP1b chromo inh 48%, JMJD2A Tudor inh -8%, BAZ2B block 2% and G9a inh 14µM*.
For CS(=O)(=O)N(Cc1cccc(CN(C(C(=O)O)c2ccccc2)S(C)(=O)=O)c1)C(C(=O)O)c1ccccc1 (stereo not drawn) the results were HP1b chromo inh 36%, JMJD2A Tudor inh -31%, BAZ2B block inconclusive, G9a inh 32µM*, PLK1 PBD block -24% and PI5P4K alpha inh -9.
C#CCOCCOCCOCCNc1nc(N2CCN(C(=O)C([C@@H](C)CC)n3cc(C(N)Cc4ccc(O)cc4)nn3)CC2)nc(N2CCN(C(=O)[C@H](CCC(=O)O)n3cc(C(N)Cc4ccc(O)cc4)nn3)CC2)n1 (stereo partly drawn) was read as HP1b chromo inh 31%, JMJD2A Tudor inh 50µM*, BAZ2B block 56µM*, G9a inh inconclusive, PLK1 PBD block -20% and PI5P4K alpha inh 9.
For COc1ccc(-c2ncccc2O)cc1 the results were HP1b chromo inh 13%, JMJD2A Tudor inh -4%, BAZ2B block -1%, G9a inh 1%, PLK1 PBD block -4% and PI5P4K alpha inh -2.
For COC(C/C=C\[C@H](O)COCc1ccccc1)OC the results were HP1b chromo inh 44%, JMJD2A Tudor inh -4%, PLK1 PBD block -3% and PI5P4K alpha inh 9.
Screening S=C(NCCCN(Cc1ccc(Cl)cc1)c1ccc(Br)cn1)NCc1ccc2nc[nH]c2c1 returned HP1b chromo inh -15% and JMJD2A Tudor inh 50µM*.
Screening CC(N)C(=O)NC(CO)C(O)C(N)C=O (stereo not drawn) returned HP1b chromo inh 24%, JMJD2A Tudor inh -2%, PLK1 PBD block -1% and PI5P4K alpha inh 24.
Screening C/C(=N\NC(=O)c1cccnc1)c1nnn(-c2nonc2N)c1C returned HP1b chromo inh 75%, JMJD2A Tudor inh -17%, BAZ2B block -11%, G9a inh 50µM*, PLK1 PBD block -14% and PI5P4K alpha inh -5.
Screening CC1(C)CC(=O)C(Sc2ccccc2)=C(O)C1 returned HP1b chromo inh 59%, JMJD2A Tudor inh 3%, BAZ2B block -12%, G9a inh 45µM*, PLK1 PBD block 12µM* and PI5P4K alpha inh -2.
`Cc1ccc(CNC(=O)CSc2nc3[nH]ncc3c(=O)[nH]2)cc1` gave HP1b chromo inh 17%, JMJD2A Tudor inh inconclusive, BAZ2B block 12%, G9a inh 9%[59 µM], PLK1 PBD block 27µM* and PI5P4K alpha inh 5.
Screening CCc1ccc(-c2cc(C(=O)N/N=C/c3ccccn3)[nH]n2)cc1 returned HP1b chromo inh -2%, JMJD2A Tudor inh -28%, BAZ2B block -15%, G9a inh 99%[59 µM], PLK1 PBD block -2% and PI5P4K alpha inh -14.
